# NPC1 promoter act: NPC1 promoter activation; AID 485313; Potency, µM (highest dose often 9.22 µM), usual class: activators; 320,000 compounds, 2.4% hits; Huh7 NPC1 promoter luciferase reporter, 24 h; further: nearly all actives have a fitted effect of over 60% in size
#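 Stable NPC1-promoter luciferase Huh7 line; cpd (DMSO) 24 h, 37 °C, 5% CO2; Amplite luciferase reagent 10 min RT; luminescence readout. qHTS format.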
# Rab9 prom act: activators of Rab9 promoter; 320,000 compounds, 2.8% hits; Huh7 Rab9 promoter-luciferase reporter, luminescence, 24 h; AID 485297; Potency, µM (series often up to 9.22 µM), most hits filed as activators; further: nearly all actives have a fitted effect of over 60% in size
#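 Steps: seed 1500 Huh7 Rab9-luc cells per well, rest 2 h at 37 °C; add compound in DMSO; incubate 24 h; add luciferase reagent, 10 min ambient; read luminescence.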
# FLuc modulator: firefly luciferase modulation, counter-screen for miR-21 project; purified FLuc, Km substrates, luminescence inhibition; Potency, µM (titrated, usually from 57.5 µM), usual class: inhibitors; 360,000 compounds, 6.9% hits; further: nearly all actives have a fitted effect of over 55% in size
# Target sequence (P08659 whole entry, looked up): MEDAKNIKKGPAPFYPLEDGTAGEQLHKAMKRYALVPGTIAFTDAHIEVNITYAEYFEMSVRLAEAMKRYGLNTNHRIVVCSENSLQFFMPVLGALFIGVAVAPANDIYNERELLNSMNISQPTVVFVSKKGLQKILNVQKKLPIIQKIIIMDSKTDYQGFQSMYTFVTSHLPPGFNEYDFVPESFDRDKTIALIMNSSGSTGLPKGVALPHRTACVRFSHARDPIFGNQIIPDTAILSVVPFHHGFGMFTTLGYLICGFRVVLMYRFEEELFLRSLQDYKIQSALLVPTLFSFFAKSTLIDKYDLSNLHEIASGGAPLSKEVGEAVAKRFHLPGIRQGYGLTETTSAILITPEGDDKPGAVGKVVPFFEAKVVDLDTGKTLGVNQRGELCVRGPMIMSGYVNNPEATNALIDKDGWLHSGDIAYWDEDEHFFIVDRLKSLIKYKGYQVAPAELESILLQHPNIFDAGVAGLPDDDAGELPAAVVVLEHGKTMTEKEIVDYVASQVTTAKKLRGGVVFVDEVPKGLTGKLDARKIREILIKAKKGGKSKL
#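 Purified P. pyralis luciferase, 10 nM final, with Km-level 10 uM D-luciferin and 10 uM ATP in 50 mM Tris acetate pH 7.5, 10 mM Mg acetate, 0.01% Tween-20, 0.05% BSA; 6-point qHTS titration about 60 µM downward; luminescence read.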
# SMN2 splice enh: enhancers of SMN2 splice variant expression. Potency, µM (top dose mostly 46.1 µM), actives largely listed as activators. 210,000 compounds, 2.8% hits. HEK293 SMN2-luciferase splicing reporter, luminescence, 30-36 h. AID 1458; further: nearly all actives have a fitted effect of over 55% in size
#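 HEK293 cells carry an SMN2 minigene-luciferase reporter in which exon 7 inclusion puts luciferase in frame. Cells were seeded at 2000 cells/well, attached for 10-12 hours, then exposed to compounds for 30-36 hours at 37C before ONE-Glo luminescence.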
# ELG1 genotox: inducers of genotoxicity in HEK293T ELG1-luciferase cells. HEK293T ELG1-luciferase reporter, luminescence, 16 h. 330,000 compounds, 1.3% hits. Potency, µM (titrated, usually from 46 µM), hits mostly activators. AID 504466; further: nearly all actives have a fitted effect of over 60% in size
#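 ELG1-luciferase HEK293T cells, 2,000/well; compound pinned in; 16 hr, 37 °C, 5% CO2; ONE-Glo, 30 min RT; luminescence on CCD imager.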
# ELG1 DNA repair: ELG1-dependent DNA repair inhibition; HEK293T ELG1-luciferase reporter, luminescence, 16 h; DNA damage induced by 5-fluorouridine; Potency, µM (top dose mostly 46.1 µM), usual class: inhibitors; 330,000 compounds, 2.3% hits; further: nearly all actives have a fitted effect of over 55% in size
#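 Reporter activity after DNA damage by 5-fluorouridine is monitored. Compound-treated cells incubate 16 hr at 37 °C, then ONE-Glo is added for 30 min before luminescence reading.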
# Numbers stand for hits; . = inactive; ? = inconclusive; / = not tested or not shown. Sampled rows, rich in hits. Any-hit rate of the full collection: about 9.2%. The call rests on the fitted dose curve; in most records, active means well fitted curve in the direction sought with a large enough effect; inconclusive means small, poorly fitted or top-dose-only effect, or another doubt; inactive means no such curve, though single readings can be large; an effect the other way counts as inactive or inconclusive.
SMILES,NPC1 promoter act,Rab9 prom act,FLuc modulator,SMN2 splice enh,ELG1 genotox,ELG1 DNA repair
CCCN(CCC)C(=O)Cn1c(SCc2cccc(F)c2)nc2cccnc21,/,/,.,/,/,/
CCc1ccc(OCCCC(=O)NCc2ccccc2)cc1,.,.,.,.,.,.
O=C1OCCC1Sc1nnc(-c2ccco2)o1 (stereo not given),.,.,.,.,.,.
Cc1ccc(CSc2nnc(SCC(=O)N/N=C/C=C/c3ccccc3[N+](=O)[O-])s2)cc1,.,.,1.35µM,.,.,?
O=C(CSc1ccccn1)Nc1nc2ccccc2s1,.,.,?,.,?,?
CCCC(C)c1nnc(NC(=O)COc2ccc3c(c2)OCO3)s1 (stereo not given),.,.,.,/,.,.
Cc1ccc(OC(=O)c2cc(-c3ccc4c(c3)OCCO4)on2)c(C)c1,/,/,1.5µM,/,/,/
Cc1cccc(NC(=O)c2nc[nH]c2C(=O)NCCN(CCNC(=O)c2[nH]cnc2C(=O)Nc2cccc(C)c2)CCNC(=O)c2[nH]cnc2C(=O)Nc2cccc(C)c2)c1,/,/,/,/,.,.
Cc1sc2ncnc(NCCN3CCOCC3)c2c1C,.,.,.,.,.,18.4µM
Cc1ccccc1C(=O)Nc1ccc2nc(SCC(=O)N3CCc4ccccc43)sc2c1,/,/,.,/,/,/
COc1ccc(-c2cn3cccnc3n2)cc1NC(=O)Nc1cc(C)ccc1C,.,.,2.4µM,.,/,/
O=C(CC(c1cccs1)N1Cc2ccccc2C1=O)Nc1ccccc1 (stereo not given),/,/,.,/,/,/
CSc1nsc(NC(=O)OCc2ccc(Cl)cc2)n1,.,.,24µM,/,.,.
O=C(NCC1CCCO1)c1ccc(S(=O)(=O)N2CCC(c3nc4ccc(Cl)cc4[nH]3)CC2)cc1 (stereo not given),.,.,.,.,.,13µM
Cc1ccc(NC(=O)CSc2nc3ccc(NC(=O)c4cccc(Cl)c4)cc3s2)c(C)c1,/,/,.,/,/,/
C[C@H](NC(=O)[C@@H]1Cc2ccccc2CN1)C(=O)Nc1ccc2c(c1)OCO2,.,.,.,/,.,.
O=C(Cn1ccn(-c2cccc(Cl)c2)c(=O)c1=O)NCCc1ccccc1,/,/,.,/,/,/
Cc1cc(C(=O)COC(=O)c2ccncc2)c(C)n1Cc1ccco1,.,?,0.85µM,.,.,.
Cc1ccccc1OCC(O)CN1C(=O)c2ccccc2C1=O (stereo not given),.,.,13µM,/,.,.
Oc1c(/C=N/c2ccccn2)sc2ccccc12,.,?,0.54µM,/,?,?
CC(=O)c1cccc(NC(=O)c2cc(-c3ccc4c(c3)OCCO4)on2)c1,/,/,0.15µM,/,/,/
NC(=S)N/N=C/c1ccc(-c2ccc(Cl)c(Cl)c2)o1,.,.,?,.,.,?
Cc1nc2c(C(=O)NCCC(C)C)cnn2c(C)c1Cc1c(F)cccc1Cl,/,/,.,/,/,/
O=C(NNC(=O)c1cccs1)c1cccc(F)c1,.,.,.,/,.,?
CC(C)(C)C(=O)Nc1sc(-c2ccccc2)cc1C(=O)O,4.5µM,3.2µM,11µM,/,.,?
SMILES,NPC1 promoter act,Rab9 prom act,FLuc modulator,SMN2 splice enh,ELG1 genotox,ELG1 DNA repair
CC(=O)N1CCN(S(=O)(=O)c2c(C)n(C)c(=O)n(C)c2=O)CC1,.,.,.,/,.,.
CCC(C(=O)OCC(=O)N1CCN(c2ccc(OC)cc2)CC1)c1ccccc1 (stereo not given),.,.,.,/,.,.
COc1ccc(N2C(=O)CSC23C(=O)N(Cc2ccc(C)cc2)c2ccccc23)cc1Cl (stereo not given),/,/,.,/,/,/
O=[N+]([O-])c1cccc(NC(=S)N2CCc3ccccc32)c1,.,.,.,/,.,13µM
Cc1cc(C=C2C(=O)c3ccccc3C2=O)c(C)n1-c1ccc(Cl)cc1,.,.,0.675µM,.,4.61µM,?
Cc1cc2ncn(/N=C/c3cccnc3)c2cc1C,.,.,?,.,.,.
CCN(Cc1cc2ccc(C)cc2[nH]c1=O)C(=O)c1ccncc1,.,.,.,.,.,10µM
